Laboratory results: PubChem BioAssay (NCI)
The panel holds about 79,000 compounds, 15% with a hit somewhere; the sample as a whole holds those more often. Active and inactive are the calls of the source. Rule as the data show it: active = growth inhibition above about 70%; inactive = the rest.

Key:
[1] = NCI Yeast Anticancer Drug Screen. Data for the mec2-1 strain (AID 157); settings: S. cerevisiae mec2-1 strain, stronger effect = higher value
Summary of the method: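 Mutant yeast (mec2-1) grown with compound; growth inhibition relative to vehicle control reported.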

[2] = NCI Yeast Anticancer Drug Screen. Data for the rad14 strain (AID 159);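 also: 0% = growth of vehicle-treated control cultures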; settings: S. cerevisiae rad14 strain growth inhibition, stronger effect = higher value
Summary of the method: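 Test compounds were applied to a repair-deficient yeast strain. Its growth was then compared with that of cultures given vehicle alone, and inhibition was expressed relative to those controls.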

[3] = NCI Yeast Anticancer Drug Screen. Data for the sgs1 mgt1 strain (AID 161);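 also: 0% = growth of cultures given vehicle only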; settings: S. cerevisiae sgs1 mgt1 strain, stronger effect = higher value
Summary of the method: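 Yeast cells carrying a defined DNA-repair defect were exposed to test compounds. Growth inhibition was measured relative to vehicle-treated controls.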

[4] = NCI Yeast Anticancer Drug Screen. Data for the CLN2oe strain (AID 163);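 also: 0% = growth of vehicle-only control cultures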; settings: S. cerevisiae CLN2oe strain, stronger effect = higher value
Summary of the method: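 Compounds are applied to yeast harbouring a defined cell-cycle control change; reduced growth compared with vehicle-treated controls gives the value.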

[5] = NCI Yeast Anticancer Drug Screen. Data for the cln2 rad14 strain (AID 165);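 also: 0% = growth equal to vehicle treated cultures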; settings: S. cerevisiae cln2 rad14 strain, stronger effect = higher value
Summary of the method: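 Readout is yeast growth inhibition versus vehicle-treated controls, using a strain with cln2 and rad14 alterations exposed to compound.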

[6] = NCI Yeast Anticancer Drug Screen. Data for the bub3 strain (AID 167); settings: S. cerevisiae bub3 mutant strain, stronger effect = higher value
Summary of the method: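 Yeast carrying a defined mutation is treated with each compound, and growth is compared with that of vehicle-exposed cells to give inhibition.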

[7] = NCI Yeast Anticancer Drug Screen. Data for the wt2 strain (AID 169);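 also: 0% = growth of vehicle-treated yeast cultures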; settings: S. cerevisiae wt2 strain growth inhibition, stronger effect = higher value
Summary of the method: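 Against vehicle-treated controls, the growth of yeast exposed to each compound was compared, and the inhibition was recorded.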

[8] = NCI Yeast Anticancer Drug Screen. Data for the sgs1 strain (AID 173);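 also: 0% = growth of vehicle-only control cultures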; settings: S. cerevisiae sgs1 mutant, stronger effect = higher value
Summary of the method: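 Each compound was added to cultures of the altered yeast strain. Growth was recorded, and inhibition was derived by comparison with vehicle controls.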

[9] = NCI Yeast Anticancer Drug Screen. Data for the mlh1 rad18 strain (AID 175); settings: S. cerevisiae mlh1 rad18 strain growth inhibition, stronger effect = higher value
Summary of the method: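 Genetically defined yeast (DNA repair-deficient) exposed to compounds; growth inhibition determined relative to vehicle.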

[10] = NCI Yeast Anticancer Drug Screen. Data for the rad18 strain (AID 177); settings: S. cerevisiae rad18 mutant growth inhibition, stronger effect = higher value
Summary of the method: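 Vehicle-treated cultures served as the baseline for scoring compound-induced growth inhibition in DNA-repair-mutant yeast.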

[11] = NCI Yeast Anticancer Drug Screen. Data for the wt1 strain (AID 149);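 also: 0% = growth of vehicle-treated wt1 cultures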; settings: S. cerevisiae wt1 strain (SPY 50644) growth inhibition, stronger effect = higher value
Summary of the method: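 wt1 yeast, compound-treated; % growth inhibition vs vehicle control.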

[12] = NCI Yeast Anticancer Drug Screen. Data for the rad50EPP+ strain (AID 151);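 also: 0% = growth of vehicle-treated control cultures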; settings: S. cerevisiae rad50 mutant strain, stronger effect = higher value
Summary of the method: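 Vehicle-normalised growth inhibition; rad50EPP+ yeast strain, altered in DNA damage repair, compound-treated.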

[13] = NCI Yeast Anticancer Drug Screen. Data for the mgt1 strain (AID 153); settings: S. cerevisiae mgt1 mutant growth inhibition, stronger effect = higher value
Summary of the method: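 Vehicle-normalized growth inhibition is determined in mgt1 yeast, a strain selected for a defined alteration in DNA repair or cell cycle control.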

[14] = NCI Yeast Anticancer Drug Screen. Data for the rad50 strain (AID 155);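 also: 0% = growth of vehicle-only cultures of the same strain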; settings: S. cerevisiae rad50 strain growth inhibition, stronger effect = higher value
Summary of the method: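 Genetically altered yeast (DNA repair pathway); compound treatment; growth inhibition vs vehicle ctrl.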

[15] = NCI Yeast Anticancer Drug Screen. Data for the mlh1 strain (AID 171);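 also: 0% = growth of vehicle-treated control cultures of the same strain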; settings: S. cerevisiae mlh1 strain growth inhibition, stronger effect = higher value
Summary of the method: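 Measured: yeast growth. Reference: vehicle-treated controls. Organism: strain with a defined alteration affecting DNA damage repair or cell cycle control, treated with compound.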

[16] = at 5.0 µM (retest, dose inferred, filed as 0.5)
[17] = at 50.0 µM (retest, dose inferred, filed as 5.0)

Measured: growth inhibition

Nc1cccc2cc(Cl)cnc12
inactive: [2]; at 1.2 µM -36% | [2]; at 3.7 µM -31% | [2]; at 11.0 µM -36% | [2]; at 33.0 µM -31% | [2]; at 100.0 µM 58% | [3]; [16] 3% | [3]; [17] 10% | [3]; at 50.0 µM 59.7% | [4]; at 1.2 µM 2% | [4]; at 3.7 µM -4% | [4]; at 11.0 µM -23% | [4]; at 33.0 µM -16% | [4]; at 100.0 µM 38% | [5]; [16] 52% | [5]; [17] 41% | [5]; at 50.0 µM 49.3% | [6]; at 1.2 µM 3% | [6]; at 3.7 µM 10% | [6]; [16] 41% | [6]; at 11.0 µM 8% | [6]; at 33.0 µM 13% | [6]; [17] 18% | [6]; at 50.0 µM 38.5% | [7]; at 1.2 µM -34% | [7]; at 3.7 µM -18% | [7]; at 11.0 µM -20% | [7]; at 33.0 µM -15% | [7]; at 100.0 µM 34% | [8]; at 1.2 µM -32% | [8]; at 3.7 µM -31% | [8]; at 11.0 µM -14% | [8]; at 33.0 µM 0% | [8]; at 100.0 µM 64% | [9]; [16] 55% | [9]; at 50.0 µM 67.3% | [10]; at 1.2 µM 13% | [10]; at 3.7 µM 27% | [10]; at 11.0 µM 61%
active: [1]; at 100.0 µM 78% | [6]; at 100.0 µM 81% | [9]; [17] 100% | [10]; at 33.0 µM 82% | [10]; at 100.0 µM 90%

CCCC#CCOC(=O)c1cc([N+](=O)[O-])cc([N+](=O)[O-])c1
inactive: [11]; at 1.2 µM -4% | [11]; at 3.7 µM 22% | [12]; at 1.2 µM 22% | [13]; at 1.2 µM -5% | [14]; at 1.2 µM 2% | [14]; at 3.7 µM 67% | [1]; at 1.2 µM -2% | [1]; at 3.7 µM 33% | [2]; at 1.2 µM 0% | [2]; at 3.7 µM 28% | [4]; at 1.2 µM -2% | [4]; at 3.7 µM 11% | [5]; [16] 23% | [6]; at 1.2 µM -9% | [6]; at 3.7 µM 4% | [7]; at 1.2 µM -5% | [15]; at 1.2 µM 1% | [15]; at 3.7 µM 30% | [8]; at 1.2 µM 4% | [10]; at 1.2 µM 4%
active: [11]; at 11.0 µM 99% | [11]; at 33.0 µM 99% | [11]; at 100.0 µM 99% | [12]; at 3.7 µM 92% | [12]; at 11.0 µM 99% | [12]; at 33.0 µM 99% | [12]; at 100.0 µM 99% | [13]; at 3.7 µM 86% | [13]; at 11.0 µM 99% | [13]; at 33.0 µM 99% | [13]; at 100.0 µM 99% | [14]; [16] 88% | [14]; at 11.0 µM 98% | [14]; at 33.0 µM 98% | [14]; [17] 99% | [14]; at 50.0 µM 99.5% | [14]; at 100.0 µM 99% | [1]; [16] 99% | [1]; at 11.0 µM 99% | [1]; at 33.0 µM 99% | [1]; [17] 100% | [1]; at 50.0 µM 99.7% | [1]; at 100.0 µM 99% | [2]; at 11.0 µM 98% | [2]; at 33.0 µM 99% | [2]; at 100.0 µM 99% | [3]; [16] 97% | [3]; [17] 100% | [3]; at 50.0 µM 99.7% | [4]; at 11.0 µM 99% | [4]; at 33.0 µM 99% | [4]; at 100.0 µM 99% | [5]; [17] 99% | [5]; at 50.0 µM 99.5% | [6]; [16] 86% | [6]; at 11.0 µM 98% | [6]; at 33.0 µM 98% | [6]; [17] 99% | [6]; at 50.0 µM 99.8% | [6]; at 100.0 µM 99% | [7]; at 3.7 µM 95% | [7]; at 11.0 µM 97% | [7]; at 33.0 µM 99% | [7]; at 100.0 µM 99% | [15]; at 11.0 µM 99% | [15]; at 33.0 µM 99% | [15]; at 100.0 µM 99% | [8]; at 3.7 µM 97% | [8]; at 11.0 µM 99% | [8]; at 33.0 µM 99% | [8]; at 100.0 µM 99% | [9]; [16] 97% | [9]; [17] 100% | [9]; at 50.0 µM 99.5% | [10]; at 3.7 µM 81% | [10]; at 11.0 µM 99% | [10]; at 33.0 µM 99% | [10]; at 100.0 µM 99%

CC1=NN(C(=O)CC(=O)N(C(=O)c2ccccc2)c2ccc(Cl)cc2)C(=O)C1N=Nc1ccc([N+](=O)[O-])cc1 (centres undefined)
active: [13]; at 100.0 µM 71% | [14]; at 33.0 µM 74% | [14]; [17] 89% | [14]; at 50.0 µM 84.5% | [14]; at 100.0 µM 74% | [1]; at 50.0 µM 83.6% | [3]; at 50.0 µM 77.7% | [4]; at 33.0 µM 75% | [4]; at 100.0 µM 77% | [6]; at 50.0 µM 85% | [6]; at 100.0 µM 71% | [7]; at 33.0 µM 87% | [7]; at 100.0 µM 82% | [9]; [17] 75% | [9]; at 50.0 µM 81% | [10]; at 33.0 µM 85% | [10]; at 100.0 µM 84%
inactive: [11]; at 1.2 µM -43% | [11]; at 3.7 µM -1% | [11]; at 11.0 µM 10% | [11]; at 33.0 µM 26% | [11]; at 100.0 µM 37% | [12]; at 1.2 µM 6% | [12]; at 3.7 µM 26% | [12]; at 11.0 µM 39% | [12]; at 33.0 µM 41% | [12]; at 100.0 µM 32% | [13]; at 1.2 µM 0% | [13]; at 3.7 µM 7% | [13]; at 11.0 µM 35% | [13]; at 33.0 µM 62% | [14]; at 1.2 µM -3% | [14]; at 3.7 µM 8% | [14]; [16] 41% | [14]; at 11.0 µM 50% | [1]; at 1.2 µM -3% | [1]; at 3.7 µM 8% | [1]; [16] 8% | [1]; at 11.0 µM 41% | [1]; at 33.0 µM 67% | [1]; [17] 56% | [1]; at 100.0 µM 68% | [2]; at 1.2 µM -1% | [2]; at 3.7 µM 7% | [2]; at 11.0 µM 23% | [2]; at 33.0 µM 44% | [2]; at 100.0 µM 53% | [3]; [16] -1% | [3]; [17] 49% | [4]; at 1.2 µM -11% | [4]; at 3.7 µM 6% | [4]; at 11.0 µM 48% | [5]; [16] 63% | [5]; [17] 66% | [5]; at 50.0 µM 55.8% | [6]; at 1.2 µM -5% | [6]; at 3.7 µM -6% | [6]; [16] 4% | [6]; at 11.0 µM 30% | [6]; at 33.0 µM 63% | [6]; [17] 67% | [7]; at 1.2 µM -4% | [7]; at 3.7 µM 7% | [7]; at 11.0 µM 64% | [15]; at 1.2 µM 0% | [15]; at 3.7 µM 8% | [15]; at 11.0 µM 36% | [15]; at 33.0 µM 59% | [15]; at 100.0 µM 69% | [8]; at 1.2 µM 0% | [8]; at 3.7 µM 14% | [8]; at 11.0 µM 46% | [8]; at 33.0 µM 68% | [8]; at 100.0 µM 69% | [9]; [16] 24% | [10]; at 1.2 µM 4% | [10]; at 3.7 µM 11% | [10]; at 11.0 µM 62%
